Records with an inconclusive call do not appear. Where a call stands in place of a potency, no number is given. Active and inactive are the calls of the source. The call rests on the fitted dose curve; in most records, active means well fitted cell-killing curve with a large enough effect in the repeat runs; inconclusive means weak or mixed curves, or effect the other way; inactive means no such curve, though single readings can be large or run the other way.
test: qHTS assay to identify aromatase inhibitors - cell viability counter screen (AID 743084); conditions: MCF-7 aro ERE viability, CellTiter-Fluor, 24 h; series mostly up to 70.3 µM;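 further: cells stimulated with testosterone during compound exposure; nearly all actives have a fitted effect of over 55% in size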
Potency means the concentration at half of the fitted maximal effect.

Row | SMILES | Potency
1 | C[Si]1(C)N[Si](C)(C)N[Si](C)(C)N1 | inactive
2 | O=C(COCCOCCOCC(=O)Nc1c(I)cc(I)c(C(=O)O)c1I)Nc1c(I)cc(I)c(C(=O)O)c1I | inactive
3 | C[C@H]1O[C@H](O[C@H]2[C@H](O)[C@@H](O)[C@@H](O[C@H]3[C@H](O)[C@@H](O)[C@H](O)O[C@@H]3CO)O[C@@H]2CO)[C@H](O)[C@@H](O)[C@@H]1N[C@H]1C=C(CO)[C@@H](O)[C@H](O)[C@H]1O | inactive
4 | CCCCCC1CCCC(=O)O1 (stereo not drawn) | inactive
5 | Nc1cc(Cl)cc(S(=O)(=O)O)c1O | inactive
6 | Cc1oc(=O)oc1CN1CCN(c2cc3c(cc2F)c(=O)c(C(=O)O)c2n3C(C)S2)CC1 (stereo not drawn) | inactive
7 | COC(OC)C(C)c1ccccc1 (stereo not drawn) | inactive
8 | CCNC(=O)/C=C/c1cccc(Br)c1 | inactive
9 | N#CCCOCCOCCC#N | inactive
10 | Nc1ccc(S(=O)(=O)NC(=O)c2ccccc2)cc1 | inactive
11 | CCCOC(=O)CCCCC(=O)OCCC | inactive
12 | COc1cc(C=O)ccc1OC(=O)C(C)C | inactive
13 | CCC(O)C(C)(C)C (stereo not drawn) | inactive
14 | O=C(O)c1c(Cl)ccc(Cl)c1Cl | inactive
15 | CC(C)CCC(=O)CCC(C)C | inactive
16 | Cc1cc(O)c2c(c1)C(=O)c1cccc(O)c1C2=O | inactive
17 | O=[Si]=O | inactive
18 | CCC(=O)OCCC(C)CCC=C(C)C (stereo not drawn) | inactive
19 | C=CCOc1c(Br)cc(Br)cc1Br | inactive

Row | SMILES | Potency
20 | C=CCOc1c(Br)cc(C(C)(C)c2cc(Br)c(OCC=C)c(Br)c2)cc1Br | inactive
21 | COc1cc2c3cc1Oc1cc(ccc1O)C[C@@H]1c4c(cc(OC)c(O)c4Oc4ccc(cc4)C[C@@H]3N(C)CC2)CC[N+]1(C)C | inactive
22 | Cc1ccccc1N1CCN(CCc2nnc3n2CCCC3)CC1 | inactive
23 | NS(=O)(=O)c1cc2c(cc1Cl)NC(CC1CCCC1)NS2(=O)=O (stereo not drawn) | inactive
24 | CC(=O)c1ccc(OCC(=O)N2CCCCC2)cc1 | inactive
25 | O=S(=O)(O)CCO | inactive
26 | CNCc1ccccc1 | inactive
27 | CN=C(NC#N)NCCSCc1csc(N=C(N)N)n1 | inactive
28 | C=C[Si](C)(C)O[Si](C)(C)C=C | inactive
29 | COc1ccc(N=Nc2cc(C)c(N=Nc3ccc(S(=O)(=O)O)cc3)cc2OC)cc1 | 48.6 µM (active)
30 | O=C1OC(=O)c2ccccc21 | inactive
31 | CC(=O)OC(C)c1ccccc1 (stereo not drawn) | inactive
32 | O=S1(=O)CCCC1 | inactive
33 | Cc1cccc(C(=O)O)c1[N+](=O)[O-] | inactive
34 | NC(=O)C1(N2CCCCC2)CCN(CCCC(=O)c2ccc(F)cc2)CC1 | inactive
35 | O=C(/C=C/c1ccccc1)NCCO | inactive
36 | O=C(O)Cc1cccc(-c2cc(CCCCCCc3ccc(O[C@H]4O[C@H](CO)[C@@H](O)[C@H](O)[C@@H]4O)c(-c4cccc(CC(=O)O)c4)c3)ccc2O[C@H]2O[C@H](CO)[C@@H](O)[C@H](O)[C@@H]2O)c1 | inactive
37 | O=C(Oc1ccccc1C(=O)O)c1ccccc1O | inactive
38 | CN[C@@H]1[C@H](O)[C@H](NC)[C@H]2O[C@@]3(O)C(=O)C[C@@H](C)O[C@H]3O[C@@H]2[C@H]1O | inactive
